# Test results as given in PubChem BioAssay (NCATS).
# Results filed as inconclusive are left out. A number with no mark means an inactive call. The source made the active and inactive calls. Calls follow the shape of the dose curve; as a rule, active = well fitted curve in the direction sought with a large enough effect; inconclusive = small, poorly fitted or top-dose-only effect, or another doubt; inactive = no such curve, though single readings can be large or run the other way.
# Biological target: Protein phosphatase 1D (Homo sapiens) (UniProt O15297)
# Assay: Rhodamine-PBP qHTS Assay for Modulators of WT P53-Induced Phosphatase 1 (WIP1) (AID 1347425)
# Settings: recombinant WIP1, Rhodamine-PBP phosphate fluorescence, real-time; series mostly up to 57.5 µM
# Description: Assay Provider (PI): Nathan Coussens Ph.D.
# National Center for Advancing Translational Sciences (NCATS), Rockville, MD
# National Institute of Health (NIH), Bethesda, Maryland
# WT P53-Induced Phosphatase 1 (WIP1) is a member of the magnesium-dependent serine/threonine protein phosphatase (PPM) family and is induced by P53 in response to DNA damage. In several human cancers, the WIP1 protein is overexpressed, which is generally associated with a worse prognosis. Although WIP1 is an attractive therapeutic target, no potent, selective, and bioactive small-molecule modulator with favorable pharmacokinetics has been reported. Phosphatase enzymes are among the most challenging targets for small molecules because of the difficulty of achieving both modulator selectivity and bioavailability. Another major obstacle has been the availability of robust and physiologically relevant phosphatase assays that are suitable for high-throughput screening.
# Here, we describe two orthogonal biochemical WIP1 activity assays that utilize phosphopeptides from native WIP1 substrates. We optimized a RapidFire MS assay to quantify the enzymatically dephosphorylated peptide reaction product in a 384-well format. Additionally, a redshifted Rhodamine-PBP fluorescence assay was optimized in a 1,536-well format to enable real-time WIP1 activity measurements through the detection of the orthogonal reaction product, Pi. We validated these two optimized assays by quantitative high-throughput screening against the National Center for Advancing Translational Sciences (NCATS) Pharmaceutical Collection and used secondary assays to confirm and evaluate inhibitors identified in the primary screen.
# SEQUENCE No. (e.g., 1, 2, 3, etc.); […] (e.g., Cells, Incubation, Reagent, etc.); VALUE; DESCRIPTION
# 1; Reagent; 3 uL; WIP1 (6.7 nM), Rh-PBP (13.3 uM), columns 1-48
# 3; Library Compounds; 23 nL; NCATS Pharmaceutical Collection, column 5-48
# 4; Control Compounds; DMSO in column 2, GSK2830371 (57.5 uM, final) in 3-fold serial dilutions in column 3, GSK2830371 (1.15 uM, final) in column 4
# 5; Time; 1 hr; incubation
# 6; Detection; fluorescence (f0); ViewLux, excitation filter = 525 nm, emission filter = 598 nm
# 7; Reagent; 1 uL; VEPP-pS-QETFS (40 uM), columns 2-48
# 8; Detection; fluorescence (f1); ViewLux, excitation filter = 525 nm, emission filter = 598 nm
# NOTES (numbers refer to sequence above)
# 1 & 2; Black medium binding Greiner 1536-well plates (# 789176-F); assay buffer: 50 mM Tris-HCl pH 7.5, 30 mM MgCl2, 1mM TCEP, 0.1 mM EGTA, 75 ug/mL BSA; dispensed with a BioRaptr liquid handler (Beckman Coulter).
# 3 & 4; Kalypsys pintool (equipped with 1536 pinhead, Wako USA) transfer. Tip wash sequence: DMSO, methanol, 3 sec vacuum dry.
# 5; Room temperature incubation.
# 7; VEPPL-pS-QETFS in assay buffer dispensed with a BioRaptr; final reaction conditions: 5 nM WIP1, 10 uM VEPPL-pS-QETFS, 10 uM Rh-PBP, 50 mM Tris-HCl pH 7.5, 30 mM MgCl2, 1 mM TCEP, 0.1 mM EGTA, 75 ug/mL BSA.
# 8; Measurement taken at 1 min intervals for 11 min. Delta readout = f1 - f0.
# Sequence of Protein phosphatase 1D (Homo sapiens) (O15297 whole entry, looked up): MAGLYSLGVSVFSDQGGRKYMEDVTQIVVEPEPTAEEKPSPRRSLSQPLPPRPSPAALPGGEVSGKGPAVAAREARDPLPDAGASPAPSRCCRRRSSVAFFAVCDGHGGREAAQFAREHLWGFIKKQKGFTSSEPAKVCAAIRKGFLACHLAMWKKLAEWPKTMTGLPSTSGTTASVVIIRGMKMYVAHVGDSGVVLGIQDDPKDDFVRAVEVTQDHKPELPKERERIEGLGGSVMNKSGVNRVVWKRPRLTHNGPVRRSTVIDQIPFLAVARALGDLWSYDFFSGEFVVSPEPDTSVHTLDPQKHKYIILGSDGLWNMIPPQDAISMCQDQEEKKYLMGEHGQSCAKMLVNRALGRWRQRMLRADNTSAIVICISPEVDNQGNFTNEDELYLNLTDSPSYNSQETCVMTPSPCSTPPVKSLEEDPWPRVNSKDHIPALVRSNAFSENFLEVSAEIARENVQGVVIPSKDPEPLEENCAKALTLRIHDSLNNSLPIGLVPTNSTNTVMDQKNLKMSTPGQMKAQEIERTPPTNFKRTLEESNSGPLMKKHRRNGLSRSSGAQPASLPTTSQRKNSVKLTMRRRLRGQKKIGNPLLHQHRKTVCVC
Compound,outcome,"activity change, negative = inhibition"
CC(=O)N[C@@H](CCC(=O)O)C(=O)O,inactive,–
N#C/C(=C1\SCC(c2ccccc2Cl)S1)n1ccnc1 (stereo not given),inactive,–
CO[C@H]1C=CO[C@@]2(C)Oc3c(C)c(O)c4c(O)c(c(/C=N/N5CCN(C)CC5)c(O)c4c3C2=O)NC(=O)/C(C)=C\C=C[C@H](C)[C@H](O)[C@@H](C)[C@@H](O)[C@@H](C)[C@H](OC(C)=O)[C@@H]1C,inactive,–
Cc1c(-c2ccccc2)oc2c(C(=O)OCCN3CCCCC3)cccc2c1=O,inactive,–
O=C(CCN1CCN2CCCC2C1)N1c2ccccc2Sc2ccc(Cl)cc21 (stereo not given),inactive,–
CCN(CC)CCOC(=O)C(Cc1cccc2ccccc12)CC1CCCO1 (stereo not given),inactive,–
CCCCN1C[C@H](O)[C@@H](O)[C@H](O)[C@H]1CO,inactive,–
CCc1nn(CCCN2CCN(c3cccc(Cl)c3)CC2)c(=O)n1CCOc1ccccc1,inactive,–
CN1CCN(c2c(F)cc3c(=O)c(C(=O)O)cn4c3c2SCC4)CC1,inactive,–
N=C(N)N1CCc2ccccc2C1,–,-1.93% [at 4.81 µM]
COc1cc(C(=O)NCc2ccc(OCCN(C)C)cc2)cc(OC)c1OC,inactive,–
CCCCCCCCCCCCCCCC(=O)O,inactive,–
CC[C@]12CCCN3CCc4c(n(c5ccccc45)C(=O)C1)[C@@H]32,inactive,–
O[C@@H](c1cc(C(F)(F)F)nc2c(C(F)(F)F)cccc12)[C@H]1CCCCN1,inactive,–
N/C(=N\N=C\c1ccc(Cl)cc1)N/N=C/c1ccc(Cl)cc1,inactive,–
CCN(CC)CCNC(=O)c1cc(Br)c(N)cc1OC,inactive,–
O=C1OC(CN2CCOCC2)CN1/N=C/c1ccc([N+](=O)[O-])o1 (stereo not given),inactive,–
CCN(CC)CCOc1ccccc1C(=O)CCc1ccccc1,inactive,–
CCCCNc1ccc(C(=O)OCCOCCOCCOCCOCCOCCOCCOCCOCCOC)cc1,inactive,–
CCN(CC)CCNc1ccc(CO)c2sc3ccccc3c(=O)c12,inactive,–

Compound,outcome,"activity change, negative = inhibition"
C[N+]1(C)CCC(=C(c2ccccc2)c2ccccc2)CC1,inactive,–
CN1CCN(C2=Nc3cc(F)ccc3Cc3ccccc32)CC1,inactive,–
NS(=O)(=O)c1ccc(Cl)c(S(N)(=O)=O)c1,inactive,–
Nc1nc(Cl)nc2c1ncn2[C@@H]1O[C@H](CO)[C@@H](O)[C@@H]1F,inactive,–
CNCCCCOc1ccccc1Cc1ccccc1,inactive,–
FC1(F)C(F)(F)C(F)(F)C2(F)C(F)(F)C(F)(F)C(F)(F)C(F)(F)C2(F)C1(F)F (stereo not given),inactive,–
CC(=O)Oc1ccc(C)cc1,inactive,–
CC1CCc2c(N3CCC(O)CC3)c(F)cc3c(=O)c(C(=O)O)cn1c23 (stereo not given),inactive,–
c1ccc(-c2nc[nH]c2-c2ccccc2)cc1,inactive,–
CCC1Nc2cc(Cl)c(S(N)(=O)=O)cc2S(=O)(=O)N1 (stereo not given),inactive,–
Cc1cc2c(OCC(CNC(C)(C)C)OC(=O)c3ccccc3)cccc2[nH]1 (stereo not given),inactive,–
CCN(CC)CCOC(=O)C1(c2ccccc2)CCCC1,inactive,–
O=C(Nc1ccc([N+](=O)[O-])cc1)Nc1ccc([N+](=O)[O-])cc1,inactive,–
O=C1[C@H](CC[C@H](O)c2ccc(F)cc2)[C@@H](c2ccc(O)cc2)N1c1ccc(F)cc1,inactive,–
CCN1CCCC(OC(=O)C(c2ccccc2)c2ccccc2)C1 (stereo not given),inactive,–
COc1ccc(C(Cl)=C(c2ccc(OC)cc2)c2ccc(OC)cc2)cc1,inactive,–
CC(=O)OCC1=C(C(=O)O)N2C(=O)[C@@H](NC(=O)CSc3ccncc3)[C@H]2SC1,inactive,–
Cc1ccc(S(=O)(=O)NC(=O)NC2CCCC2)cc1,inactive,–
COP(=O)(OC)OC(c1ccc(Cl)cc1)P(=O)(OC)OC (stereo not given),inactive,–
O=c1[nH]c(=O)n([C@H]2C[C@H](O)[C@@H](CO)O2)cc1F,inactive,–
